Measurements reported in PubChem BioAssay (NCI).
The panel holds about 79,000 compounds, 15% with a hit somewhere; the sample as a whole holds those more often. A number with no mark means an inactive call. Activity calls are given as the source filed them. No stated cut-off is given here; in the data, active means growth inhibition above about 70%; inactive means the rest.

Assays:
[1] = NCI Yeast Anticancer Drug Screen. Data for the rad50 strain (AID 155);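 further: 0% = growth of vehicle-only cultures of the same strain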; details: S. cerevisiae rad50 strain growth inhibition, stronger effect = higher value
Outline: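 Cells are treated with compound, grown, and their growth is then scored against vehicle-only cultures of the same repair-deficient yeast strain.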

[2] = NCI Yeast Anticancer Drug Screen. Data for the mec2-1 strain (AID 157); details: S. cerevisiae mec2-1 strain, stronger effect = higher value
Outline: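 Cells of the genetically defined mec2-1 yeast strain are incubated with test compound. Inhibition of growth is calculated against vehicle-treated controls.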

[3] = NCI Yeast Anticancer Drug Screen. Data for the sgs1 mgt1 strain (AID 161);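 further: 0% = growth of cultures given vehicle only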; details: S. cerevisiae sgs1 mgt1 strain, stronger effect = higher value
Outline: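 Mutant yeast exposed to compound; growth scored against vehicle-only wells.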

[4] = NCI Yeast Anticancer Drug Screen. Data for the cln2 rad14 strain (AID 165);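 further: 0% = growth equal to vehicle treated cultures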; details: S. cerevisiae cln2 rad14 strain, stronger effect = higher value
Outline: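 The screen exposed genetically defined yeast (cln2 rad14) to test compounds and scored growth inhibition relative to vehicle-treated controls.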

[5] = NCI Yeast Anticancer Drug Screen. Data for the bub3 strain (AID 167); details: S. cerevisiae bub3 mutant strain, stronger effect = higher value
Outline: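 Part of a panel of yeast mutants defective in DNA damage repair or cell cycle regulation. Each strain is grown with compound, and inhibition is calculated relative to solvent-treated cultures.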

[6] = NCI Yeast Anticancer Drug Screen. Data for the mlh1 rad18 strain (AID 175); details: S. cerevisiae mlh1 rad18 strain growth inhibition, stronger effect = higher value
Outline: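 Compound-treated yeast growth, normalised to vehicle controls. Strain bears defined DNA repair mutations.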

[7] = at 5.0 µM (retest, dose inferred, filed as 0.5)
[8] = at 50.0 µM (retest, dose inferred, filed as 5.0)

SMILES	growth inhibition [1, 7] [%]	growth inhibition [1, 8]	growth inhibition ([1]; at 50.0 µM)	growth inhibition [2, 7] [%]	growth inhibition [2, 8]	growth inhibition ([2]; at 50.0 µM)	growth inhibition [3, 7] [%]	growth inhibition [3, 8]	growth inhibition ([3]; at 50.0 µM)	growth inhibition [4, 7] [%]	growth inhibition [4, 8]	growth inhibition ([4]; at 50.0 µM)	growth inhibition [5, 7] [%]	growth inhibition [5, 8]	growth inhibition ([5]; at 50.0 µM)	growth inhibition [6, 7] [%]	growth inhibition [6, 8]	growth inhibition ([6]; at 50.0 µM)
CCC(C)OC(=S)S (stereo not drawn)	4	36%	42.9%	8	44%	33.8%	-7	26%	74.2% (active)	1	-4%	-20.8%	3	59%	90.7% (active)	15	57%	85% (active)
COC(=O)c1cc2c(oc1=O)-c1ccccc1N(C=O)C2	-3	-8%	0.3%	-9	-11%	-8.75%	-13	-11%	11.4%	-11	-9%	-55.8%	-16	-24%	-35.1%	0	-21%	2.1%
CN1C(C)(C)CC(O)(C#N)CC1(C)C	4	99% (active)	98.6% (active)	2	99% (active)	99.7% (active)	1	99% (active)	99.3% (active)	-6	97% (active)	99.2% (active)	-7	99% (active)	99.5% (active)	12	99% (active)	99.4% (active)
CCOC(=O)C1CC2(CCC1N)c1ccccc1-c1ccccc12 (stereo not drawn)	3	28%	28.6%	-5	8%	47.5%	-2	27%	44.5%	-5	34%	22.9%	-5	23%	90.7% (active)	1	81% (active)	37.5%
COc1cccc2c1C(=O)c1c(O)c(CCl)cc(O)c1C2=O	44	97% (active)	94% (active)	23	91% (active)	76.5% (active)	47	96% (active)	95.2% (active)	17	96% (active)	91.5% (active)	3	49%	21.8%	35	97% (active)	94.6% (active)
COC(=O)c1ccc(-c2ccccc2)cc1	-1	83% (active)	82.3% (active)	1	94% (active)	99.2% (active)	3	82% (active)	98% (active)	-2	55%	44.2%	10	92% (active)	96% (active)	2	86% (active)	96.8% (active)
